This is an account of results in PubChem BioAssay (NCATS).

Unmarked numbers belong to inactive results. Records with an inconclusive call do not appear. Active and inactive are the calls of the source. Unless noted, calls come from the whole dose curve; as a rule, active = well fitted curve in the direction sought with a large enough effect; inconclusive = small, poorly fitted or top-dose-only effect, or another doubt; inactive = no such curve, though single readings can be large; an effect the other way counts as inactive or inconclusive.

Experiment [1] deals with Cytochrome P450 1A2 (Homo sapiens) (UniProt P05177). Description: p450-cyp1a2 (AID 410; calls by dose curve; note: potency is the fitted concentration of half-maximal effect). The method in brief: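 20nM CYP1A2, 100uM Luciferin-ME (=Km), 100mM KPO4; cpd 10 min RT; +NADPH regen, 60 min RT; stop/detect 20 min; luminescence. Normalized to furafylline 57 uM = full inhibition.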
Cytochrome P450 1A2 (Homo sapiens), sequence (P05177 whole entry, looked up): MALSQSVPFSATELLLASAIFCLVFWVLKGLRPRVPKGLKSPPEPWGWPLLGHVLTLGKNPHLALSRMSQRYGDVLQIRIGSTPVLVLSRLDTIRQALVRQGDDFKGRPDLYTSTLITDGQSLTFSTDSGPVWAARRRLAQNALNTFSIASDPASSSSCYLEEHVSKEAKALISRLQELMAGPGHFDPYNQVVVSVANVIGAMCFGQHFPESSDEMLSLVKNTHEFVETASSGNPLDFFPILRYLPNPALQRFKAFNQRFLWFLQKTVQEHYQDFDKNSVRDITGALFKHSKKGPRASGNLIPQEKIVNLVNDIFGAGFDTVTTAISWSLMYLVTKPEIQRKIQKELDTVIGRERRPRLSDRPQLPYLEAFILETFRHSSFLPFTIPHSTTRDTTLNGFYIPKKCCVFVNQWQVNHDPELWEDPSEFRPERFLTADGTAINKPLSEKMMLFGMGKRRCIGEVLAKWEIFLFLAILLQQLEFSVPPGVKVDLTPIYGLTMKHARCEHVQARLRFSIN
Experiment [2] addresses Glucocorticoid receptor (Homo sapiens) (UniProt P04150). Description: GR-GFP Redistribution (AID 450;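 active = compounds whose dose series gives a full or clear partial fitted curve of increased nuclear translocation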; note: potency is the fitted concentration of half-maximal effect). Particulars: U2OS GR-GFP nuclear translocation, laser cytometry, 2 h.
Experiment [3] shares this target. Description: GR-EFC Redistribution (AID 451; calls by dose curve; note: potency is the fitted concentration of half-maximal effect). Particulars: CHO-K1 GR-EFC translocation, beta-gal luminescence, 2 h. The essentials:
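CHO-K1 cells stably expressing nuclear-localized β-gal enzyme acceptor and GR fused C-terminally to the enzyme donor fragment; ligand-driven nuclear translocation restores β-gal by complementation. Compounds titrated up to 46 uM final, 2 h at 37 °C; luminescence read.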

Experiment [4] concerns the target Mitogen-activated protein kinase 10 (Mus musculus) (UniProt Q61831). Description: JNK3 AlphaScreen Assay (AID 530; active = well fitted curve in either direction with a large enough effect, not every such curve was filed as active;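 note: kinase came from lysate of stimulated human HepG2 cells; signal reports phosphorylation of biotinylated GST-cJun 1-79 at Ser73 with 10 µM ATP; series mostly up to about 57 µM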). The essentials:
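Biotinylated GST-cJun(1-79) served as substrate for JNK3 in HepG2 lysates stimulated with IL-1beta and TNF-alpha. ATP was 10 uM final, pH 7.6. Ser73 phosphorylation was quantified by AlphaScreen (680 nm excitation).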
(In Alpha technology, singlet oxygen from a donor bead excites a nearby acceptor bead.)

The target of experiment [5] is 3',5'-cyclic-AMP phosphodiesterase 4B (Homo sapiens) (UniProt Q07343). The experiment can be described thus: qHTS Assay for Inhibitors of PDE-IV (AID 607; active = well fitted activation curve with a large enough effect in the main read-out, with a control signal flat, not every such curve was filed as active). The essentials: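 Live HEK293 cells with a modified cyclic nucleotide-gated (CNG) channel report intracellular cAMP via membrane-potential dye fluorescence (ex 535/em 590 nm). Endogenous PDE-IV was targeted. Compounds were tested at up to 22.9 uM final; RO 20-1724 100 uM served as control.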
3',5'-cyclic-AMP phosphodiesterase 4B (Homo sapiens), sequence (Q07343 whole entry, looked up): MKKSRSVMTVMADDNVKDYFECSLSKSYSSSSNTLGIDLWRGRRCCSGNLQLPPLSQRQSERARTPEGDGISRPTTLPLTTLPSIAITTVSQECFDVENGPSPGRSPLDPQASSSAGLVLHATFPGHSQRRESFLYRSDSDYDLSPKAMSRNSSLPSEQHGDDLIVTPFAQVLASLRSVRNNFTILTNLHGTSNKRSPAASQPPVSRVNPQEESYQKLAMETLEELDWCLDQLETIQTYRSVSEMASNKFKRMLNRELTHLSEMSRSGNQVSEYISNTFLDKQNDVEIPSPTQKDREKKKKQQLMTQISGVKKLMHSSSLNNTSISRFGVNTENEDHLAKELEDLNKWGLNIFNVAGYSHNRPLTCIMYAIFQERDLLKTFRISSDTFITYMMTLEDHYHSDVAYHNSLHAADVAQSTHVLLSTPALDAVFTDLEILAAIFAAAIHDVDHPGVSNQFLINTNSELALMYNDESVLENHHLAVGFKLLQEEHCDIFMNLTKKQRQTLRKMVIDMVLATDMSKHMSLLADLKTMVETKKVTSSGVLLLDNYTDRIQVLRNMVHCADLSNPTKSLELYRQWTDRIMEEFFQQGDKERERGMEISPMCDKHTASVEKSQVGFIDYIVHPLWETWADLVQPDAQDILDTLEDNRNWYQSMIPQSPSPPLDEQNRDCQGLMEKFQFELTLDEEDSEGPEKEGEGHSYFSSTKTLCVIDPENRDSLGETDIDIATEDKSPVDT
In general terms: In qHTS, concentration-response curves come from the screen itself.

Experiment [6] concerns the target Cytochrome P450 2C9 (Homo sapiens) (UniProt P11712). The experiment can be described thus: qHTS Assay for Inhibitors and Substrates of Cytochrome P450 2C9 (AID 883). Note: potency is the fitted concentration of half-maximal effect; nearly all actives have a fitted effect of over 60% in size. The essentials: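 CYP2C9 deoxyluciferin hydroxylation, 37C, 60 min with NADPH regeneration; 10nM enzyme, 100uM Luciferin-H (KM). Glo detection reagent stopped reaction; luminescence normalized to sulphaphenazole (57uM) full inhibition.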

The target of experiment [7] is Cytochrome P450 3A4 (Homo sapiens) (UniProt P08684). The experiment can be described thus: qHTS Assay for Activators of Cytochrome P450 3A4 (AID 885). Note: nearly all actives have a fitted effect of over 65% in size. The essentials:
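Using 20nM recombinant human CYP3A4 in potassium phosphate (200mM), substrate Luciferin-PPXE at 25uM, luminescent luciferin detection followed a 60-min RT NADPH reaction; data scaled to 57 uM ketoconazole.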

In experiment [8] the target is Cytochrome P450 2C19 (Homo sapiens) (UniProt P33261). Description: qHTS Assay for Inhibitors and Substrates of Cytochrome P450 2C19 (AID 899). Note: potency is the fitted concentration of half-maximal effect; nearly all actives have a fitted effect of over 60% in size. The method in brief: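 In 50mM KPO4, the reaction held 5nM enzyme and KM-level (10uM) Luciferin-H EGE; it ran 60 min at 37C after NADPH regeneration and a 10 min compound preincubation. Luminescence values were scaled to 57uM ketoconazole as complete inhibition.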
Cytochrome P450 2C19 (Homo sapiens), sequence (P33261 whole entry, looked up): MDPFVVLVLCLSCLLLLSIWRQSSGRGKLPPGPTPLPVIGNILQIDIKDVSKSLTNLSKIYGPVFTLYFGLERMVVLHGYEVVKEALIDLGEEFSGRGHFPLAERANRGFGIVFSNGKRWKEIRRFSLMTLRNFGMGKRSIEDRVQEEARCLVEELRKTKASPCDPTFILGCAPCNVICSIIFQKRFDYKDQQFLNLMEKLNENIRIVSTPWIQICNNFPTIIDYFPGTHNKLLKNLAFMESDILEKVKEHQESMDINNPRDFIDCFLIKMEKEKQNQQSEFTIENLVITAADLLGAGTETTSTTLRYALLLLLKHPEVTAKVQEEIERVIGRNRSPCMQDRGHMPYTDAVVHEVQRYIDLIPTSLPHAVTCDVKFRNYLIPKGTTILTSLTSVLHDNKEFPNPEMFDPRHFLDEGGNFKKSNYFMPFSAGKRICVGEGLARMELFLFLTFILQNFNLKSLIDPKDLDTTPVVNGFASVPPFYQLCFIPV

Experiment [9] deals with DNA dC->dU-editing enzyme APOBEC-3G (Homo sapiens) (UniProt Q9HC16). The experiment can be described thus: qHTS for inhibitors of Vif-A3G interactions: Validation (AID 588379). The method in brief:
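Yellow fluorescence (Ex 488, Em 500-530) of Vif-coexpressing HeLa A3G-eYFP cells, scanned by Acumen cytometer, reports blocked A3G degradation. Cells plated at 700/well overnight at 37 deg C before compound addition, then a further overnight compound incubation at 37 deg C.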

Experiment [10] is described as follows: P-glycoprotein substrates identified in KB-8-5-11 adenocarcinoma cell line, qHTS therapeutic library screen (AID 1346987). Note: series mostly up to about 44 µM; nearly all actives have a fitted effect of over 65% in size. The method in brief: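 In this qHTS, P-gp-rich KB-8-5-11 cells received library compounds across a concentration range. Viability was quantified by luminescence after 72 h at 37 degree C.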
For experiment [11], the system named is Zika virus NS2B-NS3 protease. Description: Primary screen GU AMC qHTS for Zika virus inhibitors (AID 1347154). Note: nearly all actives have a fitted effect of over 70% in size. The essentials: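 Unlinked Zika NS2B hydrophilic domain/NS3 protease domain noncovalent complex (25 nM final) in 10 mM Tris-HCl pH 8.0, 0.01% Tween 20, with AMC peptide substrate. Fluorescence (ex 340, em 450 nm) change over 15 min, room temperature; percent inhibition fitted to 4-parameter Hill equation.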

Experiment [12] is described as follows: Primary qHTS for small molecule stabilizers of the endoplasmic reticulum resident proteome: Secreted ER Calcium Modulated Protein (SERCaMP) assay (AID 1508630). The essentials: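 The SH-SY5Y reporter protocol was run at 3 concentrations up to 38.3 uM (primary) or 11 concentrations (follow-up): 16 h compound, 100 nM thapsigargin for 4 h, then extracellular luciferase luminescence.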

The nature of experiment [13]: Primary qHTS for inhibitors of nuclear receptor binding SET domain protein 2 (NSD2) in an isogenic RCH-ACV NSD2 p.E1099K mutant (9B) (AID 1645876). Note: nearly all actives have a fitted effect of over 70% in size.
The nature of experiment [14]: Primary qHTS for inhibitors of nuclear receptor binding SET domain protein 2 (NSD2) in an RCH-ACV wild type WT cells (2C) (AID 1645877). Note: nearly all actives have a fitted effect of over 70% in size.
In experiment [15] the target is Glutathione peroxidase 1 (Homo sapiens) (UniProt P07203). Description: Primary qHTS Assay for Inhibitors of Recombinant Selenoprotein Glutathione Peroxidase 1 (GPX1) (AID 1845191). Note: nearly all actives have a fitted effect of over 65% in size. The method in brief: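 GPX1 10 nM, GR 100 nM, GSH 1 mM, NADPH 0.5 mM, CHP 0.5 mM (final). 30-min cpd preincubation, RT. Ex340/Em450 read t=0, t=15 min.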
Glutathione peroxidase 1 (Homo sapiens), sequence (P07203 whole entry, looked up): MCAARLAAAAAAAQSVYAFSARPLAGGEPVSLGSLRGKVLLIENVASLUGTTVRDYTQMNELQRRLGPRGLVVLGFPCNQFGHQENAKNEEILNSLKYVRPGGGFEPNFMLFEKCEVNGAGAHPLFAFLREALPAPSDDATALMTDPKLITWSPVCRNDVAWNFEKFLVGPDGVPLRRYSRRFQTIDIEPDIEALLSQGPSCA

Glucocorticoid receptor (Homo sapiens), sequence (P04150 whole entry, looked up): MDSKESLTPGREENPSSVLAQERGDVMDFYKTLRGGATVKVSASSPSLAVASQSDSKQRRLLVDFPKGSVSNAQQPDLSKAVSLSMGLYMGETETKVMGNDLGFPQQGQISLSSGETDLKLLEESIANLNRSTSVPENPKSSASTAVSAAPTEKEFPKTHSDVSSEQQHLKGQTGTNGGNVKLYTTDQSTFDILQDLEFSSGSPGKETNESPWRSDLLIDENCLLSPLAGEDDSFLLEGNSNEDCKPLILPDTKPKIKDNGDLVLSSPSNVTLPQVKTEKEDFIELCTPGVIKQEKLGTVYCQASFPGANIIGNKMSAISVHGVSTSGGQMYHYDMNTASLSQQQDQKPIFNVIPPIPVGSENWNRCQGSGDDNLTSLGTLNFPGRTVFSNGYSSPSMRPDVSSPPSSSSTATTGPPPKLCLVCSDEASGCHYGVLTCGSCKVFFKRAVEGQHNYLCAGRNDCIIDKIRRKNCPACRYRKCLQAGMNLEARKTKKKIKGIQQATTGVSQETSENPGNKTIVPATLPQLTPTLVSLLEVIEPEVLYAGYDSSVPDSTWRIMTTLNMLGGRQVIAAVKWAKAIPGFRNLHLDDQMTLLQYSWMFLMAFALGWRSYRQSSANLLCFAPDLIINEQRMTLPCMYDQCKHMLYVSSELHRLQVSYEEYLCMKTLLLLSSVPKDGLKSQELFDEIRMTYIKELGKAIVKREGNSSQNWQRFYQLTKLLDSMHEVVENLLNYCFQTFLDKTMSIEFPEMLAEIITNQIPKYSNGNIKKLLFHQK
DNA dC->dU-editing enzyme APOBEC-3G (Homo sapiens), sequence (Q9HC16 whole entry, looked up): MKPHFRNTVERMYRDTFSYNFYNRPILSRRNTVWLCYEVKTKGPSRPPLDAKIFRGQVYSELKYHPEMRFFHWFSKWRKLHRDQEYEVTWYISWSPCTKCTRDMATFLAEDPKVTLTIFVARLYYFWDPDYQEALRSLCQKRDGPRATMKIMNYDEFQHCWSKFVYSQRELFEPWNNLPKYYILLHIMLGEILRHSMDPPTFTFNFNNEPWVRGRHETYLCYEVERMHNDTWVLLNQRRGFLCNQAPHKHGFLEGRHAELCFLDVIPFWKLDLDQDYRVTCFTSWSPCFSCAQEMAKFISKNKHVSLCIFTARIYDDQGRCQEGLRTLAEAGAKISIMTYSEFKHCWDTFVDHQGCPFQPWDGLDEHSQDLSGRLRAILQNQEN
Cytochrome P450 2C9 (Homo sapiens), sequence (P11712 whole entry, looked up): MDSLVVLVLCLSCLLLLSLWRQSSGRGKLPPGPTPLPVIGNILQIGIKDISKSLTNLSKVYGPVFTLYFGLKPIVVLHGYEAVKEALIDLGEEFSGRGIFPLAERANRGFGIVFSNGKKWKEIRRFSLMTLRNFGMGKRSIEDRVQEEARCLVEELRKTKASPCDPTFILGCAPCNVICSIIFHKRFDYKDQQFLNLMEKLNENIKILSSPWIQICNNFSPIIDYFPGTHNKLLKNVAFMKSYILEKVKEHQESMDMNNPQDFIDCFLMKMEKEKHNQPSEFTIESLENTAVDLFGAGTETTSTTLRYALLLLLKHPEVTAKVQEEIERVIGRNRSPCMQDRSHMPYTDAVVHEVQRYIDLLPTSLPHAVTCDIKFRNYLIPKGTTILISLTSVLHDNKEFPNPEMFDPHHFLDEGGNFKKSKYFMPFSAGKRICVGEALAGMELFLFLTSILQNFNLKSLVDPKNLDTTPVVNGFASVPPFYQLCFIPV
Cytochrome P450 3A4 (Homo sapiens), sequence (P08684 whole entry, looked up): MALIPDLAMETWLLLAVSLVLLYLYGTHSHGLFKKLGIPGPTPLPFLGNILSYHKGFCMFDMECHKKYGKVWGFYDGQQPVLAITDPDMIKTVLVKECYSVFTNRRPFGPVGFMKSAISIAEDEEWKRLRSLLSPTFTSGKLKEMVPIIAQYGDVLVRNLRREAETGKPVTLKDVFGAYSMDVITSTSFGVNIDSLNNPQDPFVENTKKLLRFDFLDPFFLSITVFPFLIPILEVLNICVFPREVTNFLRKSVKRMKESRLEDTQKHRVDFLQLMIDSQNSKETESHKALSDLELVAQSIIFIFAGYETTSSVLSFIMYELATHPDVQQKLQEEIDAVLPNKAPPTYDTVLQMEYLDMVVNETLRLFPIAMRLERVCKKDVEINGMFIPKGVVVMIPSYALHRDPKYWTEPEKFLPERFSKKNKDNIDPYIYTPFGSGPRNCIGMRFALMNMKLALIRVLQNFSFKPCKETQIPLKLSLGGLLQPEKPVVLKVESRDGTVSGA

With `Nc1[nH]nc2nc3ccccc3nc12`, the Potency in experiment [1] was 0.316 µM (active); in experiment [2], more than 46 µM; in [3] it was more than 46 µM; in experiment [6], 2 µM (active); in experiment [8], 0.631 µM (active). The Potency entry in experiment [4], in [5], in experiment [7], in [9], in [10] and in experiment [11] was “inactive” each time. In addition, the Potency result in [12], in experiment [13], in experiment [14] and in experiment [15] was “inactive” in each case.
